Laboratory results: publication PMC4336329 (PLoS ONE, 2015)
The whole screen tested about 310,000 compounds, of which about 14,000 (4.5%) showed an effect of 50% or more. The effect is printed as a negative number. The sample holds strong results, similar compounds and a random draw of the others, so the mix is not that of the screen.

Each compound was assayed against human ether-à-go-go-related gene (hERG) potassium channel (human, UniProt Q12809) (assay: primary screen, population patch clamp on CHO cells stably expressing hERG; higher = less effect of the substance).
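Further: peak tail current of the secondary pulse compared with the same well before compound.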

Chain of human ether-à-go-go-related gene (hERG) potassium channel (Q12809 whole entry, looked up): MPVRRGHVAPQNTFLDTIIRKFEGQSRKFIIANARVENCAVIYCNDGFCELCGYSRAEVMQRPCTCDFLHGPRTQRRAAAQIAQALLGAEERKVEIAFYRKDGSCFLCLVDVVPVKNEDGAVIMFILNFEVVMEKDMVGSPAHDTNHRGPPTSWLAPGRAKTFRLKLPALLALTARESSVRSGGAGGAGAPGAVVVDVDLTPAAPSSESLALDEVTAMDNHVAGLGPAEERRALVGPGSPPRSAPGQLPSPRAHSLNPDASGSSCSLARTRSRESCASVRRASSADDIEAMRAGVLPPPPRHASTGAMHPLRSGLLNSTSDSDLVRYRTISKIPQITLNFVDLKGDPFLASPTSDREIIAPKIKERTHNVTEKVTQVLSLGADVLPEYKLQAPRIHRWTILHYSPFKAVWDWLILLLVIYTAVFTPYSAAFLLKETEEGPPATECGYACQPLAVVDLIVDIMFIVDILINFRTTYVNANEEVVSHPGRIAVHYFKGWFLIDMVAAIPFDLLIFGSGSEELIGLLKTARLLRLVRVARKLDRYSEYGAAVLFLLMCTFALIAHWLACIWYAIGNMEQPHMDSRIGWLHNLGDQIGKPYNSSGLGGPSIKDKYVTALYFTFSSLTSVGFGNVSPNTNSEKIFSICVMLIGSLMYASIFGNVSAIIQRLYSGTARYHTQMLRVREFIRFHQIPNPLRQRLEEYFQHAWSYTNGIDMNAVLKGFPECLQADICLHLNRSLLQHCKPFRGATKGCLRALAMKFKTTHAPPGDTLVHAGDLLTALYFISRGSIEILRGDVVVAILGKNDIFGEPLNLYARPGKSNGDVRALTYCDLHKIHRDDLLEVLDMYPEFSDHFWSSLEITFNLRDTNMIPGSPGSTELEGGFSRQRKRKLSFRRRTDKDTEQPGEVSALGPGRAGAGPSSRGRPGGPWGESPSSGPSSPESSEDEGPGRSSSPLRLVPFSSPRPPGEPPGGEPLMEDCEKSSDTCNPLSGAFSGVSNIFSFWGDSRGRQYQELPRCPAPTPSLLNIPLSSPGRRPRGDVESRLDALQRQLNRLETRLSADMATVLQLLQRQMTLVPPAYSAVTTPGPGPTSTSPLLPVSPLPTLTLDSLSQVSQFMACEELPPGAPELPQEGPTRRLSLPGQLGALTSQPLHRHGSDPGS

SMILES | hERG current change (%, negative = inhibition) at 10uM [%]
Cc1ccc(C(=O)OCCOc2cccc(Cl)c2)cc1S(=O)(=O)N1CCOCC1 | -12.2
Cc1cccc(OCC(O)Cn2c(=N)n(Cc3ccccc3)c3ccccc32)c1.Cl (stereo not shown) | -71
CSc1sc(-c2n[nH]c(=S)n2C)c2c1C=CCC2 | -56.8
Cc1cc(OCC(=O)N2CCC(C(N)=O)CC2)c2c(C)cc(=O)oc2c1 | 15.6
Cc1ccccc1/C=N/NC(=O)Cc1ccc(Cl)cc1 | 17
O=C(C1=C[C@@H](c2csc3ccccc23)C[C@@H](OCc2ccc(CO)cc2)O1)N1CCOCC1 | -27.5
COc1ccc(S(N)(=O)=O)cc1C(=O)NCC(C)(C)N1CCCCC1 | -15.2
NC(=O)c1cc([N+](=O)[O-])cc2c1C=Cc1ccccc1O2 | 2.92
Cc1cccc(OCCCC(=O)NCc2ccco2)c1 | 2.27
O=C(c1cc(COc2cccc(C(F)(F)F)c2)on1)N1CCc2ccccc2C1 | 10.4
CC1CN(C2CCN(S(=O)(=O)c3ccc4ccccc4c3)CC2)CC(C)O1 (stereo not shown) | -22.5
COc1ccc(OC)c(N2C(=O)NC(=O)C(CCc3ccncc3)(CCc3ccncc3)C2=O)c1 | -41.2
C=CC#CC1(O)CC(C)[N+](C)(C)CC1C.[I-] (stereo not shown) | 17.4
Cc1ccc(N2CC(C(=O)NCCN3CCOCC3)CC2=O)cc1 (stereo not shown) | 8.92
O=C(O)CSc1ncccc1C(=O)O | -53.7
COc1ccc(OCC(O)CN(C)C(=O)/C=C/c2cccc([N+](=O)[O-])c2)cc1 (stereo not shown) | -80.5
CCc1ccc(NC(=O)CSc2nc3ccccc3c(=O)n2CCCC(=O)NCCCN2CCOCC2)cc1 | -66.6
CC(C)CCn1c(SCC(N)=O)nc2c1c(=O)n(C)c(=O)n2C | 6.57
Cc1cc(O)cc2c1C(c1ccc(F)cc1)CC1(CC(C)(C)NC(=S)N1)O2 (stereo not shown) | 14.2
Cn1c(=O)c(=O)n(C)c2cc(N3CCOCC3)c(NS(=O)(=O)c3ccc([N+](=O)[O-])cc3)cc21 | 2.58
COCCN(CC1CCCN(C2Cc3ccccc3C2)C1)C(=O)CCC(F)(F)F (stereo not shown) | -55.4
Cc1ccc(Nc2nnc(SCc3cc(=O)n4cc(C)ccc4n3)s2)cc1 | -36.6

SMILES | hERG current change (%, negative = inhibition) at 10uM [%]
Cc1ccc(OCc2cc(C(=O)N3CCC(Oc4cccnc4)CC3)no2)cc1C | -56.7
Nc1ccc(SCCN2C(=O)c3ccccc3C2=O)cc1 | -1.22
CCCSc1cc(Cl)nc(N)n1 | -9.06
O=C(Nc1ccc(Br)cc1Br)C1CC(=O)N(Cc2ccccc2)C1 (stereo not shown) | 10.7
Cc1nn(C)c(C)c1S(=O)(=O)N(CC(=O)Nc1ccccn1)c1ccc(C(C)C)cc1 | -7.4
COc1ccc(CCNC(=O)c2ccc3c(=O)n(Cc4ccco4)c(=S)[nH]c3c2)cc1OC | 17.2
O=C(NC1CCCCCC1)c1cc2c(=O)n3ccccc3nc2s1 | 0.251
O=C(NCc1cccnc1)c1ccc(COc2ccc(Cl)cc2)cc1 | -58.6
NC(=O)CSc1nccn1Cc1ccc(Cl)cc1 | 19.1
O=C(Cc1ccccc1[N+](=O)[O-])Nc1ccc2c(c1)OCO2 | -40.1
CCC(C)NC(=O)CCc1c(C)nc2c(c(C)nn2-c2ccccc2)c1C (stereo not shown) | -1.82
Cc1nc2ccccc2n1/N=C/c1ccc([N+](=O)[O-])o1 | -58.9
CC(=O)c1cc(CN2CCC(C(=O)Nc3cccc(-c4cscn4)c3)CC2)cs1 | -30.5
CCOC(=O)Cc1csc(NC(=O)CSc2nnc(-c3ccncc3)n2Cc2ccco2)n1 | -5.63
Nc1c2c(nc3ccc(Br)cc13)N(c1ccccc1)CC2.O=C(O)C(=O)O | -21.3
CCOc1ccc(CCNC(=O)COC(=O)c2ccc(C)c([N+](=O)[O-])c2)cc1OCC | -7.57
COc1ccc(N2CCN(C(CNS(=O)(=O)c3cc(F)ccc3F)c3cccnc3)CC2)cc1 (stereo not shown) | -69
CCN(c1ccccc1)S(=O)(=O)c1ccc(C(=O)N(C)CCc2ccc(OC)c(OC)c2)cc1 | -13.8
COc1ccc(S(=O)(=O)N2CCCOC2CNC(=O)C(=O)NCCc2ccco2)cc1 (stereo not shown) | 4.42
CC(C(=O)N1c2ccc(F)cc2CCC1C)N1C(=O)c2ccccc2C1=O (stereo not shown) | 2.72
CCCn1c(CCC(=O)O)nc2cc(S(=O)(=O)N3CCCC3)ccc21 | 12.1
O=C(c1cnn2c(C(F)F)cc(-c3ccccc3)nc12)N1CCc2ccccc2C1 | -15.6

SMILES | hERG current change (%, negative = inhibition) at 10uM [%]
O=C(CNC(=O)c1ccccc1)OCc1cccc(Br)c1 | -17.8
O=C(NCC1CCCO1)c1ccc(Cn2c(=S)[nH]c3ccccc3c2=O)cc1 (stereo not shown) | 18.2
COc1cccc(C(=O)NCCCNC(=O)c2cccc(OC)c2)c1 | 1.43
CCOc1ccc(NC(=O)N2CCCC2C(=O)NCC2CCCO2)cc1 (stereo not shown) | 18.5
COc1ccc(CCNC(=S)Nc2ccc(C)cc2C)cc1 | 2.89
CCC(CC)CN1C(N(C)C)=NC[C@@H]1CC(C)C | -4.65
O=C(CSc1nnc2c(Cl)cc(Cl)cn12)N1CCN(S(=O)(=O)c2ccccc2)CC1 | -19.1
O=C(Nc1nnc(-c2ccccc2Cl)s1)C1CCN(S(=O)(=O)c2ccc(Cl)cc2)CC1 | 28.1
Cc1ccc(OCCOC(=O)c2cc(S(=O)(=O)N3CCCCC3)ccc2N2CCOCC2)cc1 | -9.24
COc1ccc(-c2nnc(NC(=O)c3ccc(S(=O)(=O)N4CCCc5ccccc54)cc3)o2)cc1 | 0.175
CCOC(=O)N1CCN(C(=O)C2CCN(c3nnc(-n4cccc4)s3)CC2)CC1 | -57.1
O=C(CCCNS(=O)(=O)c1cccc2nsnc12)NCc1ccc(Cl)cc1 | -37.9
O=C(c1ncn(Cc2ccccc2)c1C(=O)N1CCc2ccccc2C1)N1CCc2ccccc2C1 | -30.4
CCCNC(=O)C/C(C)=N/NC(=O)C(=O)Nc1ccccn1 | 29.4
CC(C)C(=O)N1CCC(Cc2ccccc2)CC1 | 4.6
COc1cc(C(=O)NCCCN2CCCC2=O)cc(OC)c1OC | -2.96
Cc1occc1C(=O)/C(C#N)=C/c1ccc(O)c(Br)c1 | 6.16
O=C(O)CNC(=O)c1ccccc1NC(=O)c1ccco1 | 7.93
CCOc1ccccc1OCCN1CCCC1 | 9.51
CC(=O)Nc1nonc1-c1nc2ccccc2n1Cc1ccccc1 | 13.2
CSc1ccc(/C=C/C(=O)c2ccc(NC(C)=O)cc2)cc1 | 12.6
O=C(O)C(Cc1c[nH]c2ccccc12)N1C(=O)c2ccccc2C1=O (stereo not shown) | -2.61

SMILES | hERG current change (%, negative = inhibition) at 10uM [%]
CCCCN(C)CC(O)Cn1cc(/C=C/C(=O)c2cccs2)c2ccccc21 (stereo not shown) | -33.7
Cc1ccc(CNC(=O)CCc2c(C)nc3c(c(C)nn3-c3ccc(C)cc3)c2C)cc1 | 10.1
O=C(CN1CCN(c2ccccn2)CC1)Nc1ccc(Br)cc1 | -57.7
CCN(CC)S(=O)(=O)c1ccc(-c2nnc(SCc3nnc(-c4ccc(C)cc4)o3)n2CC)cc1 | -55.2
O=C(NC1CC(=O)c2sccc21)c1ccc(Cl)cc1Cl (stereo not shown) | -35.6
O=C(c1ccc2nc3ccccc3c(=O)n2c1)N1CCN(Cc2ccc3c(c2)OCO3)CC1 | -60.9
COc1cc2cc(Oc3ccc4ccc(=O)oc4c3)c(=O)oc2cc1OC(C)=O | 0.234
Cc1ccc(C(=O)N/C(=C\c2ccccc2)C(=O)OCc2ccccc2)cc1 | -50.7
CCC(c1nnnn1CCOC)N1CCN(c2nc3ccccc3s2)CC1 (stereo not shown) | -34.7
COCc1ccc(C(=O)NC2CCCN(Cc3ccccc3F)C2)o1 (stereo not shown) | 11.2
Cc1c(OCC(=O)NCC(O)c2ccccc2)ccc2c3c(c(=O)oc12)CCC3 (stereo not shown) | -8.23
CCC(NC(=O)c1ccccc1O)c1ccccc1 (stereo not shown) | -33.3
CCOc1ccccc1N1CCN(C(=O)CNC(=O)c2sc3ccccc3c2Cl)CC1 | 17.4
Cn1nc(C(F)(F)F)c(-c2cccc(C(F)(F)F)c2)c1NC(=O)c1ccco1 | -66.6
CCN(CC)CCN(C(=O)c1ccc([N+](=O)[O-])cc1)c1nc2ccc(OC)cc2s1.Cl | -49.7
N#Cc1ccccc1S(=O)(=O)N1CCN(CC(=O)Nc2ccccc2C(=O)NC2CC2)CC1 | -66.5
CCN1CCN(CC(=O)c2c(C)n(Cc3ccccc3)c3ccc(OC)cc23)CC1 | -41.3
C[C@H](CCC(=O)O)[C@H]1CC[C@H]2[C@@H]3[C@H](O)C[C@@H]4C[C@H](O)CC[C@]4(C)[C@H]3CC[C@]12C | 13.8
COc1ccc(OCC(=O)NS(=O)(=O)c2ccccc2)cc1 | 15.3
